Sampled rows, rich in hits. Any-hit rate of the full collection: about 5%.
SENP8 block-1 = human SENP8 protease inhibitors, primary screen, biochemical, fluorescence, Nedd8 protein substrate, uHTS | Sentrin-specific protease 8 (Homo sapiens), Q96LD8 | recombinant SENP8 | inhibition, % at 20 µM | actives 0.64% (n = 360,000); in the data active = inhibition mostly above about 40%, no sharp cut-off; inactive = mostly below about 27%
Target sequence (Q96LD8 whole entry, looked up): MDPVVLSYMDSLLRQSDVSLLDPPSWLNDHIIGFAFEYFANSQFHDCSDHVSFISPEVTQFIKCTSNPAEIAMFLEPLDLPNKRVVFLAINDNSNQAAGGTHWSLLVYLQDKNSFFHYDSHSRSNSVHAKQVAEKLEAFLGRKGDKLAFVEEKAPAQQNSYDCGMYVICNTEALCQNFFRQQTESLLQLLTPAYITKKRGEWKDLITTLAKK
EBI2 antag = EBI2 receptor antagonists, beta-arrestin recruitment, primary screen, cell-based, luminescence, 7a,25-OHC stimulation, uHTS; 7a,25-OHC stimulated; inhibition, % at 5 µM; actives 0.81% (n = 360,000); AID 651636, 2012; in the data active = inhibition above about 38%;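 note: enzyme fragment complementation signal reports receptor beta-arrestin coupling in cells; 0% = agonist plus DMSO wells and 100% = wells without agonist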
SENP7 block = SENP7 protease inhibitors, primary screen, biochemical, luminescence, uHTS; inhibition, % at 5 µM; AID 434973, 2010; Sentrin-specific protease 7 (Homo sapiens), Q9BQF6; recombinant SENP7, Z-RLRGG-aminoluciferin luminescence, 40 min; actives 1.5% (n = 330,000);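 active = inhibition above about 50% at the single test dose, limit read from the data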;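 note: plate controls were DMSO with enzyme for no effect and no enzyme buffer wells for full effect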
Target sequence (Q9BQF6 706-1050 limits assumed): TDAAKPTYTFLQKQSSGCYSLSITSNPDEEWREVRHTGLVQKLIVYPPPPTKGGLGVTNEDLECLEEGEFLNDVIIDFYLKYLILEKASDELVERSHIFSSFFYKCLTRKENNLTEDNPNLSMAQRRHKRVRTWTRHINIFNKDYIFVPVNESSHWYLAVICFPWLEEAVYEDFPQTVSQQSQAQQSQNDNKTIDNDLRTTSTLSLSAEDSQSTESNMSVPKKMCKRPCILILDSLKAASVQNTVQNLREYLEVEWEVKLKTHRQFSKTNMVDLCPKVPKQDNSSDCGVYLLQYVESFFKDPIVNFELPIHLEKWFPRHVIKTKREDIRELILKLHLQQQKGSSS
AHR activator = AHR activators, primary screen, cell-based, luminescence, luciferase reporter, human | AHR-responsive luciferase reporter cells | activation, % at 5 µM | actives 2.5% (n = 320,000); in the data active = activation above about 47%;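 note: 0% = vehicle wells and 100% = reference agonist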
SENP6 inh = SENP6 protease inhibitors, primary screen, biochemical, luminescence, uHTS; Sentrin-specific protease 6 (Homo sapiens), Q9GZR1; Recombinant SENP6 catalytic domain, aminoluciferin luminescence; inhibition, % at 10 µM; actives 1.8% (n = 330,000); AID 2599, 2010;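 active = inhibition above about 50% at the single tested dose, limit read from the data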;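 note: plate controls were DMSO wells with enzyme for no effect and DMSO wells lacking enzyme for full effect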
SENP8 block-2 = SENP8 protease inhibitors, primary screen, biochemical, luminescence; purified SENP8, Z-RLRGG-aminoluciferin cleavage; inhibition, % at 10 µM; actives 1.2% (n = 330,000); in the data active = inhibition above about 50%
EBI2 antag conf = EBI2 antagonist hit retest, beta-arrestin, confirmation, cell-based, single concentration, luminescence, 7a,25-OHC stimulation | actives 29% (n = 2,400) | 7a,25-OHC antagonism | shares compounds with EBI2 antag | AID 651997, 2013 | inhibition, % at 5 µM;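 active = inhibition of at least 50%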
EBI2 ag = EBI2 agonist activity of antagonist hits, confirmation, counter-screen for EBI2 antagonist project, cell-based, single concentration, agonist mode, luminescence. shares compounds with EBI2 antag. EBI2-expressing cells, 60 min; 0% vehicle, 100% 7α,25-dihydroxycholesterol control. activation, % at 5 µM. 2,400 tested, under 10 active. AID 652000, 2013;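 active = activation of at least 50%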
bGal counter = E. coli beta-galactosidase enzyme inhibition, confirmation, counter-screen for EBI2 antagonist project, biochemical, luminescence, single concentration. shares compounds with EBI2 antag. purified beta-galactosidase, luminescent Galacton Star, 15 min. inhibition, % at 5 µM. actives 1% (n = 2,400). AID 652176, 2013;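 active = replicate-average signal at least 3 plate SD below neutral wells, shown as high inhibition, flagging enzyme-inhibiting false positives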;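 note: 0% = DMSO wells with enzyme and 100% = wells lacking enzyme; higher means stronger loss of beta-gal luminescence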
Numbers without * were called inactive; i = inactive; · = no result given.

SMILES	SENP8 block-1	EBI2 antag	SENP7 block	AHR activator	SENP6 inh	SENP8 block-2	EBI2 antag conf	EBI2 ag	bGal counter
O=C(CNC(=O)c1cccs1)N/N=C/c1c(F)cccc1Cl	7	2	7	9	-8	-7	·	·	·
O=C(NCCCn1ccnc1)c1cc2c(s1)CCCCC2	14	-19	-6	19	-1	3	·	·	·
COc1ccc([C@H]2CC(=O)C=C(c3ccc4[nH]ccc4c3)C2)cc1OC	-35	20	6	7	-10	-4	·	·	·
Cc1ccc(S(=O)(=O)CC(O)COc2ccc(C#N)cc2)cc1 (stereo unspecified)	10	9	5	-1	-6	6	·	·	·
O=C(NNC(=O)c1cccs1)c1ccc2ccccc2c1	14	3	-4	4	-22	-11	·	·	·
Cc1ccccc1-c1nc2cc(NC(=O)C3CC3)ccc2o1	-422	-6	28	-7	33	42	·	·	·
Nc1c(Cl)cc(C2=NCCn3nc4cc(C(F)(F)F)ccc4c32)cc1Cl	-190	49*	-10	54*	-31	-18	23	-1	-8
CCC(C)Sc1ccc(-c2nc3ccc(C)cn3c2NCc2ccccc2)cc1 (stereo unspecified)	-496	47*	-2	3	0	0	24	1	6
CC(=O)Nc1ccc(-c2ccnc3c2CC(C)(C(=O)Nc2cccc(C(C)=O)c2)O3)cc1 (stereo unspecified)	9	9	·	·	·	·	·	·	·
COc1ccc(Br)cc1C(=O)NC(=S)Nc1c(C)n(C)n(-c2ccccc2)c1=O	12	-12	2	16	-6	4	·	·	·
N#Cc1c(CSCC(=O)O)cc(=O)n2c1[nH]c1ccccc12	-251	-2	5	6	0	1	·	·	·
C(=C\c1ccccc1)/CN1CCN(C(c2cc3ccccc3o2)c2nnnn2C2CCCC2)CC1 (stereo unspecified)	16	52*	·	·	·	·	7	1	4
O=C(COc1ccccc1)N1CCN(C(=O)c2ccc([N+](=O)[O-])cc2)CC1	34	53*	6	0	19	5	38	2	-6
CC(C)OCC(O)CN1CCC(Cc2ccccc2)CC1 (stereo unspecified)	8	6	4	1	2	-4	·	·	·
FC(F)(F)c1cnc(N2CCC(=NOCc3ccc(Cl)cc3)CC2)c(Cl)c1	9	54*	-5	-2	-11	-9	7	0	8
Cc1nc(N)sc1-c1csc(Nc2ncccn2)n1	14	-5	·	·	·	·	·	·	·
COCCNc1nc(NCCOc2ccccc2)c2sc(-c3ccccc3)cc2n1	-279	47*	·	·	·	·	45	0	6
CN(Cc1cnn(C)c1)Cc1nc(Cc2ccccc2Cl)no1	8	-5	-4	-1	5	0	·	·	·
COc1ccccc1-c1sc2cc3c(cc2c1-c1ccc(O)cc1)OCO3	-175	7	-1	24	8	8	·	·	·
CCN(CC)S(=O)(=O)c1cccc(-c2nnc(SCCOc3ccccc3C)o2)c1	12	50*	-3	0	-2	-2	35	0	-1
COc1ccc(OCC(=O)N2CCN(C(=O)COc3ccc(Br)cc3)CC2)cc1	10	80*	10	1	0	4	56*	0	9
Cc1cc(NC(=O)c2ccco2)ccc1NC(=O)c1ccco1	0	-3	23	·	26	7	·	·	·
O=C(NCc1cccs1)c1csc([C@@H]2O[C@H](CO)[C@H](O)[C@H](O)[C@H]2O)n1	24	-4	·	·	·	·	·	·	·
COc1ccccc1N1CCN(C(=O)COc2ccc(Cl)cc2)CC1	13	81*	-7	-1	-7	1	52*	1	4
COc1ccc(C(=O)CC(=O)c2ccc(OC)cc2)cc1	-258	-1	-5	0	9	2	·	·	·
SMILES	SENP8 block-1	EBI2 antag	SENP7 block	AHR activator	SENP6 inh	SENP8 block-2	EBI2 antag conf	EBI2 ag	bGal counter
O=C(CSc1ccc(Cl)cc1)Nc1ccccc1N1CCN(C(=O)c2ccccc2)CC1	18	76*	1	0	-14	0	67*	-1	9
COc1ccc(-c2cc(C(=O)N3CCN(c4ccccc4OC)CC3)no2)cc1	9	68*	-4	-1	-20	-15	42	-2	-10
CCOC(=O)C1CCN(C(=O)c2cc3cc(F)ccc3[nH]2)CC1	7	62*	2	·	-10	-5	41	3	0
CCN1CCN(C(=O)/C=C/c2ccc(OC)cc2)CC1	-2	88*	6	2	10	-2	74*	2	7
CO/N=C/c1ccc(Oc2ccc(C)cc2)nc1	11	87*	-1	7	-10	-12	73*	0	7
Cc1nc(N2CCN(C(=O)COc3ccccc3)CC2)c2c(C)c(C)sc2n1	6	51*	-4	13	-14	-9	28	-1	-6
COc1ccc(NS(=O)(=O)c2cccc(C(=O)N3CCN(c4ccccc4O)CC3)c2)cc1	17	3	1	-1	5	3	·	·	·
COc1ccc(NC2=CC(=O)CC(c3ccccc3)C2)cc1 (stereo unspecified)	2	52*	2	7	-13	7	31	2	13
O=C(Nc1ccccc1)c1cnc2ccccc2n1	12	-3	23	32	32	-5	·	·	·
CN1CC(c2ccccc2)Oc2ccccc2C1=S (stereo unspecified)	3	-11	1	0	-6	15	·	·	·
COc1ccc(-c2c(C#N)c(N)nc3sc(C(=O)c4ccccc4)c(N)c23)cc1	-182	49*	·	-1	·	·	42	-1	-8
Cc1ccc2[nH]c(C(=O)N3CCC(C(N)=O)CC3)cc2c1	9	4	12	9	-6	-10	·	·	·

Source: PubChem BioAssay
